Legend:
Assay type in all cases: functional
[1] = biological target: Solute carrier family 2, facilitated glucose transporter member 1 (Homo sapiens) (UniProt P11166); assay: ST_JUDE_LEISH: Cytotoxicity at 2uM final concentration against transgenic Leishmania Mexicana promastigotes LmGLUT1 that are glucose transport deficient and complemented with the human glucose transporter GLUT1. Activity is measured by DNA content using SYBR green in vitro
[2] = biological target: Hexose transporter 1 (Plasmodium falciparum) (UniProt O97467); assay: ST_JUDE_LEISH: Cytotoxicity at 2uM final concentration against transgenic Leishmania Mexicana promastigotes LmPfHT that are glucose transport deficient and complemented with the Plasmodium falciparum hexose transporter. Activity is measured by DNA content using SYBR green in vitro
[3] = biological target: Glucose transporter (Leishmania mexicana) (UniProt O61059); assay: ST_JUDE_LEISH: Cytotoxicity at 2uM final concentration against transgenic Leishmania Mexicana promastigotes LmGT2 that are glucose transport deficient and complemented with the L. Mexicana glucose transporter 2. Activity is measured by DNA content using SYBR green in vitro

Chain of Solute carrier family 2, facilitated glucose transporter member 1 (Homo sapiens) (P11166 whole entry): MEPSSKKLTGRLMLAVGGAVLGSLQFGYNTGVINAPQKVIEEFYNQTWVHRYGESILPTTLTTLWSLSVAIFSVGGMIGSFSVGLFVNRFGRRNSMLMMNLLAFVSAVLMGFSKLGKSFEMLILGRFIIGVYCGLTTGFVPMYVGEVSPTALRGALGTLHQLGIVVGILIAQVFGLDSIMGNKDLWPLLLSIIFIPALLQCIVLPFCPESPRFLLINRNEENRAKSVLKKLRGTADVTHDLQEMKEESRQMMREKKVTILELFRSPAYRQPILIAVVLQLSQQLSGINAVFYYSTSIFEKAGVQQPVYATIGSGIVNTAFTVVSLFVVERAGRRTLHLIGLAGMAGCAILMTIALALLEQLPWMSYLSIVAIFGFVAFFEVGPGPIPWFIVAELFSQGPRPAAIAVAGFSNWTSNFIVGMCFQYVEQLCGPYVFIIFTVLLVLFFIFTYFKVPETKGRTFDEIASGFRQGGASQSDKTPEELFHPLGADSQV

SMILES | inhibition [1] [%] | inhibition [2] [%] | inhibition [3] [%]
O=C(Nc1ccc([N+](=O)[O-])cc1)Nc1nc2ccc(Cl)cc2s1 | 5.09 | 4.52 | 1.81
NCCNC(=O)c1ccc(-c2cnc3[nH]cc(-c4ccc(C(N)=O)cc4)c3c2)cc1 | 3.65 | 2.58 | 2.98
O=C(/C=C/c1ccc(Cl)c(Cl)c1)NCCCCCCN1CCCN(C(=O)Nc2cccc(Cl)c2)CC1 | -1.03 | 0.08 | -2.92
COc1ccc(Cc2c(N)nc3nc(N)nc(N)c3c2C)cc1 | 1.48 | 3.73 | 3.1
Cc1ccc2nc3ccccc3c(NCCN3CCN(C)CC3)c2c1 | 39.1 | 50.6 | 21.1
CC1CCCN(Cc2c(O)ccc3c(O)c(-c4nc5ccccc5s4)c(=N)oc23)C1 (stereo unspecified) | 3.47 | 8.25 | 0.96
O=C(NCCCCN1CCC(c2ccc3ccccc3c2O)CC1)c1ccc(NC(=O)c2ccc(Cl)cc2)cc1 | -0.08 | 1.46 | 0.92
O=C(CC1CCCC1)Nc1ccc2c(c1)CCC2 | 2.83 | 3.17 | 1.69
COc1ccccc1N1CCN(Cc2c(O)ccc3cc(Br)ccc23)CC1 | 5.54 | 4.31 | 6.16
CCc1ccc(CN2CCC(NC(=O)c3cc(-c4ccc(N(C)C)cc4)cs3)C2)cc1 (stereo unspecified) | 1.27 | 4.08 | 6.01
COc1cc2nc(N3CCC(CNC(=O)/C=C/c4ccccc4F)CC3)nc(N)c2cc1OC | 8.22 | 7.84 | 4.27
O=c1cc(NCCCNCc2cc(F)cc(C(F)(F)F)c2)[nH]c2ccccc12 | -0.27 | -0.14 | 4.38
CCc1cn2c3c(cc(C(=O)N[C@@H](Cc4ccccc4)[C@H](O)CNC4CCOCC4)cc13)N(C(C)C)S(=O)(=O)CC2 | -1.49 | 3.8 | 0.93
Fc1ccccc1CNc1ncc(-c2ccsc2)c(-c2nccs2)n1 | -0.99 | 0.2 | -3
COc1cc2c(cc1S(=O)(=O)c1ccc(COc3ccc(C(F)(F)F)cc3)cc1)CNCC2 | -1.59 | -0.71 | -1.92
CS(=O)(=O)c1ccc(CNCc2ccc(-c3ccc(-c4nc5cc(C(F)(F)F)ccc5[nH]4)cc3)cc2)cc1 | 2.96 | 1.96 | 2.3
COc1ccccc1C(C)NCC(=O)Nc1cc(C(F)(F)F)ccc1Cl (stereo unspecified) | 1.79 | 3.31 | 0.58
O=S(=O)(NCCN1CCCC1)c1ccc(-c2ccc(CNCc3ccccc3)cc2)cc1 | 2.85 | 1.2 | -0.93
Cc1cc2nc(-c3cc(Br)ccc3O)c(-c3cc(Br)ccc3O)nc2cc1C | -1.26 | -1.38 | -1.13

SMILES | inhibition [1] [%] | inhibition [2] [%] | inhibition [3] [%]
CN1C(=O)C(=O)N(CCCCCONC(=N)N)C1=S | 9.86 | 6.2 | 9.97
CS(=O)(=O)c1ccc2[nH]c(-c3cc(-c4cccc(F)c4)cnc3N)nc2c1 | 5.71 | 3.53 | 3.04
COc1cccc(C(NC(=O)c2ccccc2)c2ccc3cccnc3c2O)c1 (stereo unspecified) | -0.96 | 2.16 | -1.64
COc1cccc(NC(=O)Nc2ccc(-c3oc(C(=O)NCC(c4ccccc4)N(C)C)cc3-c3ccncc3)cc2)c1 (stereo unspecified) | 5.08 | 3.73 | 3.18
NCCCCc1c(-c2ccc(Cl)c(Cl)c2)[nH]c2ccc(Cl)cc12 | -2.7 | -1.68 | -3.34
O=C(C=Cc1ccc(Cl)c(Cl)c1)NCCCCCN1CCC(CCNC(=O)c2sc3ccccc3c2Cl)CC1 | 11.5 | 9.43 | 8.75
COc1ccc(CNCc2cccc(-c3cccc(-c4nc5cccc(C)c5[nH]4)c3)c2)cc1 | 9.14 | 8.38 | 7.72
CN(CCN(C)C(=O)NCc1ccccc1)C(=O)NCc1ccccc1 | 3.05 | 3.69 | 3.75
CC1=C(C(=O)Nc2ccccc2)C(c2ccc([N+](=O)[O-])cc2)n2ncc(C(=O)Nc3ccccc3)c2N1 (stereo unspecified) | 14.2 | 6.94 | 5.18
c1ccc2ncc(CNCCCCCCCCNCc3cnc4ccccc4c3)cc2c1 | -0.67 | -0.08 | 0.09
Cc1nc(-c2cccc(C(=O)Nc3cnc4ccccc4c3)c2)no1 | 5.51 | 3.53 | 3.52
O=C(Nc1ccc(Cl)cc1)c1cccc(S(=O)(=O)NC2CCN(CC3CCCCC3)C2)c1 (stereo unspecified) | 9.12 | 8.41 | 4.13
COc1ccc(NC(=O)[C@H](CC(C)C)Nc2cc(C)nc(NCCOc3ccccc3)n2)cc1 | 1.07 | 2.71 | -0.23
COc1cc2ncnc(Nc3ccc(OCc4ccccc4)c(C(F)(F)F)c3)c2cc1OC | 1.67 | 0.75 | 0.32
Cc1cnc(N2CCN(CC3CCN(C)CC3)CC2)nc1Oc1ccc(-n2ccnc2)cc1 | 4.68 | 3.96 | 2.78
Cc1cccc2nc(-c3cccc(-c4cccc(NC(=O)c5cnccc5C(F)(F)F)c4)c3)[nH]c12 | 3.64 | 0.6 | -3.32
Cc1ccc(CON2C(=N)N=C(N)NC2(C)C)cc1C | 4.78 | 3.55 | 3.93
Cc1cccc2nc(-c3cccc(-c4ccc(NC(=O)C(=O)c5cccn5C)cc4)c3)[nH]c12 | 2.86 | 0.6 | -2.97
Cc1[nH]c(C)c(-c2ccc(-c3ccccc3F)nc2)c(=O)c1Cl | 1.2 | -2.36 | 1.16

SMILES | inhibition [1] [%] | inhibition [2] [%] | inhibition [3] [%]
CCCc1cn2c3c(cc(C(=O)N[C@@H](Cc4ccccc4)[C@H](O)CNC4CCCCC4)cc13)N(C)S(=O)(=O)CC2 | 1.94 | 2.85 | 1.49
Fc1ccc2[nH]c(-c3ccc(-c4ccc(CN5CCC(CCN6CCCCC6)CC5)cc4)s3)nc2c1 | 5.18 | 3.85 | 4.98
CCCCN(CCCC)CCC(O)C(=Cc1ccc(Cl)cc1Cl)c1ccc(C(F)(F)F)cc1N (stereo unspecified) | -0.65 | 0.65 | 0.7
NC1CCN(Cc2ccc(-c3ccc(-c4nc5cc(F)ccc5[nH]4)cc3)cc2)C1 (stereo unspecified) | 6.38 | 4.78 | -0.01
CC1CN(Cc2cccc(C#N)c2)CCN1c1ccc(NC(=O)c2cccs2)cc1 (stereo unspecified) | 6.93 | 7.96 | 4.53
CCC(=O)Nc1cc(=O)[nH]c2nc(-c3ccc(Cl)cc3)nn12 | -1.32 | -2.09 | -2.81
COC(=O)CCCCCOc1cc(Cc2cnc(N)nc2N)cc(OC)c1OC | -0.5 | -5.95 | 0.35
O=C(NCCCCCN1CCC(c2c[nH]c3ccccc23)CC1)Nc1ccc(Br)cc1 | -0.87 | -1.37 | -0.48
CCC(C)Oc1ccc(CCCON2C(N)=NC(N)=NC2(C)C)cc1 (stereo unspecified) | 12.6 | 20.2 | 13.8
COc1ccc(-c2ccc(CNCc3ccsc3)cc2)cc1S(=O)(=O)NCCN1CCCC1 | -0.99 | 0.23 | -2.28
CN1CCN(CCCN(Cc2cccc(-c3cccc(CNC4CCCC4)c3)c2)C(=O)/C=C/c2ccccc2)CC1 | -1.1 | -0.02 | -2.44
COc1cc(C(=O)N2CCOC(CCN3CCC4c5ccccc5CC43)(c3ccc(Cl)c(Cl)c3)C2)cc(OC)c1OC (stereo unspecified) | 3.86 | -2.68 | 9.19
COCc1cccc(-c2cc(-c3ccc(S(C)(=O)=O)cc3)cnc2N)c1 | -0.03 | -0.46 | -5.63
O=C(Nc1cccc(CN2CCCN(Cc3ncc[nH]3)CC2)c1)c1ccc(-c2ccccc2)cc1 | 0.65 | 1.21 | 2.54
COc1ccc(CCNC(C)Cc2ccc(C(=O)Nc3ccc(CC(C)NCCc4cccc(Cl)c4)cc3)cc2)cc1 (stereo unspecified) | 3.92 | 13 | 0.32
Cc1cccc(Cn2nc(-c3ccccc3)c(N3CCCCC3)cc2=O)c1 | 2.58 | 3.01 | -2.21
CS(=O)(=O)Nc1ccc2c(C3CCN(CCC4CCN(C(=O)/C=C/c5ccc(Cl)c(Cl)c5)CC4)CC3)c[nH]c2c1 | 4.12 | 3.65 | 4.12
CC(C)(C)c1nn(-c2ccccc2)c2[nH]c(=O)c(CNC3CCCCC3)cc12 | 1.69 | 1.5 | 2.72
Oc1ccc(Cl)cc1-c1cc(C(F)(F)F)nc(-c2ccccc2)n1 | 7.04 | 5.96 | 8.28
